RBX1-CUL1 inh: human ROC1-CUL1 E3 ligase inhibition; P62877+Q13616; in vitro K48 di-Ub FRET, acceptor:donor ratio, 45 min; inhibition, % at 10 µM; 0.6% of 140,000 active; AID 1347404; in the data active means inhibition above about 25%
Target sequence (P62877 whole entry, looked up): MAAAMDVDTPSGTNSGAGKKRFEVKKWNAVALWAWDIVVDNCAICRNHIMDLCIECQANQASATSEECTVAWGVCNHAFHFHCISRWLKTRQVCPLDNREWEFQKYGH
Target sequence (Q13616 whole entry, looked up): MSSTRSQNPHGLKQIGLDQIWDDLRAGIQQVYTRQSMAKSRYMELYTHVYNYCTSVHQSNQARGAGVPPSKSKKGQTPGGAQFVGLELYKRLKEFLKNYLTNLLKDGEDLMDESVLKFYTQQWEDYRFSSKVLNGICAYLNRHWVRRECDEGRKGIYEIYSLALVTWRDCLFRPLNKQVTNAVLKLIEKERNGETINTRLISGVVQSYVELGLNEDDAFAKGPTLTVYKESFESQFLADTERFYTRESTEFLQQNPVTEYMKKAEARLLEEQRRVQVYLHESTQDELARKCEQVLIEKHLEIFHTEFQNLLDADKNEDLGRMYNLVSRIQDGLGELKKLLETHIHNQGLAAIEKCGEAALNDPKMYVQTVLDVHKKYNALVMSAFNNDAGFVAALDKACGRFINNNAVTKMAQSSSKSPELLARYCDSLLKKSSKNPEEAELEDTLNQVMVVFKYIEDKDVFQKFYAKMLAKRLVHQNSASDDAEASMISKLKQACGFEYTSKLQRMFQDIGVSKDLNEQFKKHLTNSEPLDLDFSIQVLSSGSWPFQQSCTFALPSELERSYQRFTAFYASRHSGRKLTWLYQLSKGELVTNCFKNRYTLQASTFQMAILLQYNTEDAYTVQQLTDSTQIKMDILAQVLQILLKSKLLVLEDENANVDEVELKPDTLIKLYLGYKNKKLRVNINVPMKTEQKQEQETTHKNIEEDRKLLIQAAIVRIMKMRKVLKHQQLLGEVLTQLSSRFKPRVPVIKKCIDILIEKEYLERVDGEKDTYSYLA
Each line names hits and unclear results; the compound was inactive in the other large screens. Many of the other results were omitted from the sample, so hits are more common in it than they were.

c1ccc2c(c1)c(N1CCOCC1)nn1nnnc21	none
CCOc1cc(C2C(C(=O)c3cc4ccccc4o3)C(=O)C(=O)N2c2nnc(SCc3ccccc3)s2)ccc1O (configuration not stated)	RBX1-CUL1 inh 65
Cn1ncc(N2CCC(CNC(=O)CN3Cc4ccccc4C3)C2)cc1=O (configuration not stated)	none
O=C1C(=Cc2ccc(O)c(Br)c2)C(=O)c2ccccc21	none
CCOc1ccc(C2C(C(=O)c3cc4ccccc4o3)C(=O)C(=O)N2c2nnc(SCc3ccccc3F)s2)cc1OC (configuration not stated)	none
O=C1/C(=C/c2ccc(Cl)cc2)COc2ccc3ccccc3c21	none
Cc1ccc(OC(=O)C(C)Oc2ccc(Br)cc2Br)cc1 (configuration not stated)	none
O=C1N=C(Cc2ccc(-c3ccc(Cl)c(Cl)c3)o2)C(=O)N1Cc1ccccc1	none
O=C1NC(=S)S/C1=C/c1ccc(F)cc1	none
CCC(C)NC(=O)c1cccc(NS(C)(=O)=O)c1C (configuration not stated)	none
CN1CCN(C2c3ccccc3CSc3sccc32)CC1 (configuration not stated)	none
Cc1cc(/C=C2\C(=O)NC(=S)N(c3cccc(Cl)c3)C2=O)c(C)n1-c1sc2c(c1C(=O)Nc1ccccc1)CCCC2	none
CCOc1cc(/C=C2\C(=O)NN(c3ccc(C)c(C)c3)C2=O)ccc1O	none
CS(=O)(=O)c1ccccc1C(=O)O	none
COc1cc(/C=C2/SC(=S)N(c3cccc(C(F)(F)F)c3)C2=O)ccc1OC(=O)c1ccc(C)cc1	none
CCCc1cc(C(=O)NCc2cccnc2N2CCCC(O)C2)n(C)n1 (configuration not stated)	none
Cc1ccc(S(=O)(=O)Oc2ccc(C(=O)COC(=O)c3ccc(Br)cc3)cc2)cc1	none
NS(=O)(=O)c1ccc(CNC(=O)/C=C/c2c(Cl)cccc2Cl)cc1	none
CCSc1nnc(NC(=O)c2cc(-c3ccc(C)o3)nc3ccccc23)s1	RBX1-CUL1 inh 81
CCOc1c(Cl)cc(CNc2ccc(N3CCCC3)cc2)cc1OC	RBX1-CUL1 inh 67.8
NCc1sccc1-c1ccccc1	none
COc1ccc(-c2cc(-c3ccccc3)cc(-c3ccc(Br)cc3)n2)cc1	none
CC(=O)NC1=NC(=O)/C(=C/c2sccc2C)S1	none
O=C1Oc2ccccc2C(=O)C1C(c1ccc(F)cc1)C1C(=O)Oc2ccccc2C1=O (configuration not stated)	none
O=C1NC(=Nc2ccc(C(=O)O)cc2)S/C1=C/c1ccccc1OCc1ccccc1	RBX1-CUL1 inh 94
Cc1nn(C)cc1/C=C1\SC(=S)NC1=O	none
CCOCCCNCc1ccccc1OCc1ccccc1F	none
Cc1cc(/C=C2\C(=O)NC(=S)N(c3ccc(Cl)cc3)C2=O)c(C)n1-c1sc2c(c1C(=O)Nc1ccccc1)CCCC2	RBX1-CUL1 inh 41
Cc1noc(C)c1C(=O)N1CCN(Cc2c(Cl)cccc2Cl)CC1	none
CCNS(=O)(=O)c1cnc(Cl)c(Br)c1	none
O=C(CCc1ccccc1)Nc1ccc(NC(=O)CCc2ccccc2)cc1	none
O=C(O)c1ccc(N2N=C(c3ccccc3)/C(=C/c3ccco3)C2=O)cc1	RBX1-CUL1 inh 33
CSc1nsc(SCSc2nc(SC)ns2)n1	RBX1-CUL1 inh 36
O=C1/C(=C\c2ccc(-c3ccc(Cl)c(Cl)c3)o2)SC(=Nc2ccccc2)N1Cc1ccco1	none
COc1ccc([C@@H]2[C@H]3CN(C(C)C)CC=C3C(C#N)C(=N)C2(C#N)C#N)cc1OC (some centres not stated)	none
CCCOc1cc(-n2nc(SC)c(C#N)c2N)nc(SC)n1	none
O=C(CCc1ccccc1)N/N=C/c1cccc(Cl)c1Cl	none
NCCCCCCNC(=S)Nc1ccccc1	none
CC(/C=C/c1ccco1)=N/NC(=O)c1ccccc1Cl	none
C/C(=N\N1CCN(C2c3ccccc3-c3ccccc32)CC1)c1ccc(F)cc1	none
O=C1NN(c2ccccc2)C(=O)/C1=C/c1cc(Cl)ccc1OCCCOc1ccccc1	none
CCOC(=O)c1ccccc1NC(=O)COc1ccc(C)cc1C	none
CCOc1ccccc1/C=C1\C(=O)NN(c2ccc(Br)cc2)C1=O	none
CCOC(=O)NC(=O)c1cc2cc(Br)ccc2oc1=O	none
Nc1c(C(=O)c2ccccc2)sc2nc(-c3ccccc3)ccc12	none
CCN=C1CC=C(Br)C=C(C(=O)/C=C/c2ccc(F)cc2)C1=O	RBX1-CUL1 inh 27
CC(=O)c1cccc(NC(=O)/C=C/c2ccc(Br)cc2)c1	none
Cc1cccc2c1NC(C)(C)c1ssc(=Nc3ccc(Cl)c(Cl)c3)c1-2	none
O=C(N/N=C/c1cc(O)c(Br)cc1Br)C1=NNC(c2ccccc2)(c2ccccc2)C1	none
CCOc1ccc2nc(SCC(N)=O)sc2c1	none
O=C1c2ccccc2NC1C=NCCO (configuration not stated)	none
CCN=C1CC=C(Br)C=C(C(=O)/C=C/c2c(Cl)cccc2Cl)C1=O	RBX1-CUL1 inh 90
CC1C(=NC(=O)C(C)(C(F)(F)F)C(F)(F)F)C(=O)N(c2ccccc2)N1C (configuration not stated)	none
O=C1C(=O)N(c2nnc(SCc3ccccc3)s2)C(c2cccs2)C1C(=O)c1cc2ccccc2o1 (configuration not stated)	none
C=CCN=C(N)SCc1nc2ccccc2c(=O)[nH]1	RBX1-CUL1 inh 36
O=c1cc(Oc2cccc(Cl)c2)c2ccccc2o1	none
O=C(c1ccc2ccccc2c1)C1CCCN(C(=O)CCN2CCCC2=O)C1 (configuration not stated)	none
O=C(O)c1ccc(N2C(=O)c3cccc4c([N+](=O)[O-])ccc(c34)C2=O)cc1O	none
CC1=CC(C)(C)N2C(=O)C(=O)c3cc(OC(=O)c4ccccc4Cl)cc1c32	none
CCOc1c(S(=O)(=O)NCc2ccco2)ccc(Cl)c1Cl	none
COc1cc(/C=C2\C(=O)NN(c3ccccc3)C2=O)ccc1OCCCOc1ccccc1	none
CCc1ccc(S(=O)(=O)n2nnc3ccccc32)cc1	RBX1-CUL1 inh 26
CC(C)(C)c1ccc(/C=C/c2[nH]c(=O)[nH]c(=O)c2[N+](=O)[O-])cc1	RBX1-CUL1 inh 99.1
Cc1cccc(NC(=O)CN2C(=O)S/C(=C\c3cccn3-c3cccc(C(=O)O)c3)C2=O)c1	none
CC(C)C(=O)Nc1ccc2nc(SCC(=O)N3CCc4ccccc43)sc2c1	none
CC(C)CCNCc1ccc(-c2cccc(C(=O)O)c2)o1	none
Cc1ccc(C(=O)NCCN2CCOCC2)s1	none
C=CCN1C(=O)NC(=O)/C(=C\c2ccc(-c3cc(Cl)ccc3Cl)o2)C1=O	RBX1-CUL1 inh 97
N=CC1Nc2ccccc2C1=O (configuration not stated)	RBX1-CUL1 inh 31
Clc1ccc(-c2nnc(Cl)o2)cc1	none

High-throughput results (PubChem)
